Among all 48,000 compounds or so, about 13,000 (27%) showed an effect of 50% or more. Some of the results follow.

The assay deals with Wolbachia pipientis. The assay is described as follows: Anti-Wolbachia Cell-Based Screen. The class given is functional. Also noted: scale not given: in the data most compounds retested in dose-response had high values. The settings on record: 5 µM.
Regarding `CCc1cc(=O)[nH]c2nnc(SCC(=O)NC)n12`, the “Percent Effect” value is on record as -1.194%.
As for `c1ccc2c(c1)nc1n2[C@@H](CNCc2nccs2)COC1`, the “Percent Effect” value is recorded as 3.551%.
Then `COCC(C)N1CCc2onc(-c3ccc(C(F)(F)F)cc3)c2C1` (stereo not drawn), with -24.24%; and `Cn1cncc1C(=O)N1C[C@@H]2CCN(c3cnccn3)C[C@@H]2C1.O=C(O)C(F)(F)F`, with -2.415%; and `COCCN1CCC2(CC1)CC(c1cccnc1)C(=O)N2C` (stereo not drawn), with 119.4%.
Then `CC1=Nc2c(c(=O)[nH]n2C2CCCC2)C(c2cccnc2)S1` (stereo not drawn), with 106.9%; and `CNc1nc2c(s1)C(=O)CN(C(=O)NCCc1ccccc1)C2`, with 90.96%.
Turning to `O=C(c1cc(COc2ccc3c(c2)OCO3)[nH]n1)N1CCOCC1`, the “Percent Effect” value was 16.23%.
Regarding `CC(c1nc(C2CC2)no1)N(C)Cc1ccc2c(c1)OCCO2` (stereo not drawn), the “Percent Effect” value is on record as 0.3167%.
As for `CN(C)c1ncnc2c1CCN(c1cc(C(F)(F)F)ncn1)CC2`, the figure is -1.194%; as for `CC(C)CCN1CC2(CCN(C3CCCOC3)CC2)OC1=O` (stereo not drawn), 10.38%.
For `O=C(CC1OCCc2ccccc21)NCC1(O)CCCCC1` (stereo not drawn), the “Percent Effect” value was -10.96%.
For the compound `Cc1cnc(CN2CCOC(CNc3cccnn3)C2)cn1` (stereo not drawn), the “Percent Effect” value worked out at 0.4879%.
As for `O=C(Nc1ccc(-c2ccccc2)cn1)C1CCN(C(=O)C2CC2)CC1`, the figure is 26.94%.
Then `COCCNS(=O)(=O)c1ccc(CNc2ncccc2C#N)cc1`, with 18.7%; and `Cc1ccc(C)c2c1NC(=O)C2CC(=O)O` (stereo not drawn), with 5.742%.
Then `COc1cc(C(C)=O)ccc1SCC(=O)Nc1cc(C)n[nH]1`, with 8.192%.
Regarding `O=S1(=O)CCC(n2cc(CNc3ccccc3Br)cn2)C1` (stereo not drawn), the “Percent Effect” value is 3.444%.
Take `O=C(c1ccoc1)N1CCC2(CC1)C(=O)Nc1ccccc12`: the “Percent Effect” value is 5.078%.
For the compound `Cn1ccc(C(=O)N2CCC(Cc3cccc4ncccc34)CC2)n1`, the “Percent Effect” value was 112%.
As for `Cc1ccc(N2CCCC(NCC(=O)NCC3CC3)C2)nn1` (stereo not drawn), the figure is 1.938%; as for `CNC(=O)[C@@H](c1ccccc1OC)N1CCC[C@H]1C(=O)NC(C)(C)C.Cl`, 1.665%; as for `Cc1nnc2n1CCN(Cc1csc(-c3cnn(C)c3)n1)C2`, -23.78%.
As for `Cc1ccc(-c2noc([C@H](N)CC(C)C)n2)nn1`, the “Percent Effect” value is listed as 0.7851%.
For `CCn1nc(C)cc1C(=O)NCc1nc(C)no1`, the “Percent Effect” value is given as 111.2%.
As for `Cc1ccccc1CN1CCN(C(=O)CN2CCOC2=O)CC1`, the figure is -7.914%; as for `CCS(=O)(=O)c1ncc(CN2CCSCC2)n1CCc1ccccc1`, 0.5583%; as for `CSc1ccc(CNC2CCCc3c2cnn3C)cc1.Cl` (stereo not drawn), 78.82%.
With `Cc1occc1C(=O)NCC(=O)N(C)CCCOc1ccccc1`, the “Percent Effect” value came to 11.74%.
As for `CN(Cc1csc(-c2cccs2)n1)Cc1ncccc1C(=O)O`, the figure is 6.204%; as for `CC1CCN(CC2CCN(C(=O)c3c[nH]c4ncccc34)CC2)CC1`, -10.12%.
For `Cc1cc(C)c2cc(CNCc3ccco3)c3nn(C)c(=O)n3c2c1`, the “Percent Effect” value amounted to 111.5%.
Then `Cc1ccc2c(c1C)OCC2NCc1ccc(C#N)cc1` (stereo not drawn), with 6.111%.

For the origin of these results see ChEMBL document CHEMBL3988442, “University of Dundee, Small-Polar-MMV Screening Library” (2021).
